SARS PLP yeast = blocks SARS-CoV papain-like protease in a yeast assay | AID 485353 | Potency, µM (top dose mostly 32.9 µM), for inactives: at the top dose activity, positive = growth rescue, usual class: activators | 0.19% of 330,000 active | S. cerevisiae expressing SARS-CoV PLpro, growth rescue; calls by dose curve; further: 0% is about no effect; nearly all actives have a fitted effect of over 55% in size
AMA1 RON2 block = disrupts binding of P. falciparum AMA1 to RON2. 0.2% of 360,000 active. AlphaScreen AMA1-biotinylated RON2 peptide binding. Potency, µM (top dose mostly 58.2 µM), inactives show at the top dose activity change, negative = inhibition, usual class: inhibitors;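 further: 0% = vehicle wells and -100% = peptide control; nearly all actives have a fitted effect of over 45% in size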
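AMA1 (3D7) with his tag at 25 nM final met compounds first, then biotinylated RON2 peptide at 25 nM; detection used donor plus acceptor beads, 10 µg/mL apiece, read by AlphaScreen after 30 min at room temperature.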
Pf growth 96h = inhibits malaria parasite growth, 96 h. P. falciparum luciferase reporter growth, 96 h. Potency, µM (doses to about 28.7 µM), without a hit: at the highest dose activity change, negative = inhibition, actives largely listed as inhibitors. 6.9% of 320,000 active; further: on the % scale 0 is the no-effect control and ±100 the full control effect
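Compounds incubated with erythrocytes infected by luciferase-expressing P. falciparum (2% hematocrit, 0.05% parasitemia final) for 96 hours, 37 C in 5% CO2. Growth inhibition scored as decreased luciferase luminescence.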
Pf growth 48h = inhibits P. falciparum growth in the first generation, 48 h; Potency, µM (titrated, usually from 28.7 µM), without a hit: at the highest dose activity change, negative = inhibition, usual class: inhibitors; AID 504832; P. falciparum luciferase growth in erythrocytes, 48 h; 5.9% of 310,000 active; further: on the % scale 0 is the no-effect control and ±100 the full control effect
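Here the parasites carry a stable luciferase gene and grow inside erythrocytes in Albumax-based RPMI medium with compound for one erythrocytic cycle. Activity is scored as loss of luminescent signal.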
An asterisk follows results filed as active; ? = inconclusive; · = not tested or not shown; [ ] = dose if it differs, or a comment. An excerpt weighted towards active compounds, which were near 9.4% of everything screened. Unless noted, the call rests on the fitted dose curve; in most records, active means well fitted curve in the direction sought with a large enough effect; inconclusive means small, poorly fitted or top-dose-only effect, or another doubt; inactive means no such curve, though single readings can be large; an effect the other way counts as inactive or inconclusive. Potency means the concentration at half of the fitted maximal effect.

SMILES	SARS PLP yeast	AMA1 RON2 block	Pf growth 96h	Pf growth 48h
CC(C(=O)O)c1cccc(C(=O)c2ccccc2)c1 (stereo not drawn)	4.4%	9.1%	·	16.5%
COc1ccc(OC)c(NC(=O)c2c(NC(=O)CCC(=O)O)sc3c2CCCCC3)c1	23.5%	-10.9%	?	-10.9%
O=C(Nc1cccc(S(=O)(=O)N2CCOCC2)c1)c1cnn2c(C(F)F)cc(-c3ccccc3)nc12	0.6%	-1.4%	-11.1%	42.9%
CCOC(=O)CC[C@H](NC(=O)Cn1cnc2c(OCc3ccccc3)ncnc21)C(=O)OCC	-1.1%	-5.3%	·	·
O=C(CCc1nc2ccccc2c(=O)[nH]1)OCC(=O)N1CCN(S(=O)(=O)c2ccccc2)CC1	3.3%	11.0%	-28.1%	-8.4%
COc1ccc(OC)c(C2C3=C(N=C4SCC(=O)N42)c2ccccc2CC3)c1 (stereo not drawn)	11.3%	13.1%	?	?
COCCCN1C(=O)c2[nH]nc(-c3cc(C)cc(C)c3O)c2C1c1ccc(O)c(OC)c1 (stereo not drawn)	-0.5%	31.4%	?	9.28µM*
COc1ccc(-c2cc3ccc(OCc4nn[nH]n4)cc3oc2=O)cc1OC	1.1%	-10.3%	16.3%	·
CCOC(=O)Cc1nnc(NC(=O)C(CC)Sc2nncn2C)s1 (stereo not drawn)	1.9%	37.6%	-8.7%	-2.9%
COc1cc(CNC(=O)c2cc(C(=O)NCc3cc(OC)cc(OC)c3)n(C)n2)cc(OC)c1	-7.1%	-0.3%	?	?
COc1ccccc1-c1cc(C(=O)NCc2cccs2)no1	-0.2%	-19.9%	3.7µM*	48.4%
COc1ccc(OC)c(Cc2nnc(CCC(=O)NCc3nc4ccccc4s3)o2)c1	-0.3%	-3.4%	7.38µM*	-0.3%
Cc1cc(C)c(C(=O)C(C)OC(=O)C2=COCCO2)cc1C (stereo not drawn)	18.9%	0.2%	-2.4%	-8.3%
CCCCN1C(=O)CN(CCc2ccccc2)C(=O)C1c1ccc(OC)cc1 (stereo not drawn)	0.6%	-3.2%	5.22µM*	?
COc1ccc(C(c2nnnn2C2CCCC2)N2CCC(C)CC2)c(OC)c1 (stereo not drawn)	-5.5%	0.5%	3.4%	11.7µM*
CCCc1nnc(NC(=O)CCC(=O)N2CCN(Cc3ccc(Cl)cc3)CC2)s1	4.6%	14.7%	11.7µM*	-24.1%
CCc1ccc(OCC(=O)NNC(=O)c2cnccn2)c(Br)c1	?	97.3%	?	10.4µM*
O=C(NCc1ccccn1)C(=O)N/N=C/c1ccc2c(c1)OCO2	0.1%	90.0%	4.65µM*	19.8%
OCc1cccc[n+]1Cc1ccccc1	·	9.9%	·	·
COc1ccc(/C=N/NC(=O)c2cc(C(C)(C)C)[nH]n2)cc1COc1ccc(F)cc1F	1.6%	-1.6%	13.1µM*	?
O=C(NCc1ccccc1Cl)C1CCCN(C(=O)Nc2ccc(F)cc2)C1 (stereo not drawn)	1.1%	4.5%	-12.0%	-14.4%
COC(=O)CCN(C(=O)c1ccc(N2CCCC2)c([N+](=O)[O-])c1)c1ccccn1	0.4%	34.3%	-4.7%	-6.6%
c1ccc(-c2ccc(C3=Nn4c(Cn5nnc6ccccc65)nnc4SC3)cc2)cc1	3.1%	-4.1%	9.28µM*	?
CSc1nnc(CCCCCNC(=O)OC(C)(C)C)o1	0.1%	-5.1%	-4.8%	10.2%
COc1ccc(-c2cc(-c3nnc(COC(=O)c4ccncc4)o3)c3ccccc3n2)cc1OC	0.0%	18.3%	?	11.7µM*
SMILES	SARS PLP yeast	AMA1 RON2 block	Pf growth 96h	Pf growth 48h
Cc1ccc(OCC(=O)N2CCOCC2)cc1C	-6.4%	-0.6%	33.1%	43.0%
O=C1c2ccc([N+](=O)[O-])cc2C(=O)N1c1c[nH]c(=O)[nH]c1=O	-0.9%	6.5%	-73.5%[5.75 µM]	36.1%
CC1=C(C(=O)Nc2ccc([N+](=O)[O-])cc2)C(c2cccc(C(F)(F)F)c2)NC(=S)N1c1ccccc1 (stereo not drawn)	-0.7%	37.6%	·	13.1µM*
C#CCOCCOCCOCCNc1nc(N2CCN(C(=O)C(Cc3cc4ccccc4[nH]3)n3cc(C(N)C(C)CC)nn3)CC2)nc(N2CCN(C(=O)C(Cc3cc4ccccc4[nH]3)n3cc(C(N)C(C)CC)nn3)CC2)n1 (stereo not drawn)	-1.9%	-21.7%	4.15µM*	?
COc1ccccc1S(=O)(=O)Cc1ccc(C(=O)N2CCN(c3cccc(Cl)c3)CC2)o1	4.8%	-14.5%	3.8%	11.7µM*
Cc1ccccc1NC(=O)CSc1nnc(Cc2cccn2C)n1-c1ccc(F)cc1	24.6%	-2.7%	10.7%	?
CC(C)=CC1C=C(C)C(C)C2C(=O)NNC(=O)C12 (stereo not drawn)	1.7%	0.5%	1.9%	·
CC(C)(C)NC(=O)C(c1ccncc1)N(Cc1cccs1)C(=O)Cn1nnc(-c2ccc(F)cc2)n1 (stereo not drawn)	3.5%	-4.6%	?	?
COc1ccc2[nH]c3c(c2c1)CCN1C(=O)C(CC(=O)NCc2ccc(OC)c(OC)c2)C[C@H](C(=O)N2CCOCC2)[C@@]31C (stereo partly drawn)	19.3%	-1.8%	·	·
COc1ccc(S(=O)(=O)N2CCCC(C(=O)NCc3ccc(F)cc3)C2)cc1 (stereo not drawn)	-22.5%	0.4%	1.6%	1.4%
O=C(c1ccc2c3c(cccc13)CC2)C1CCCN(Cc2ccc(OCCO)cc2)C1 (stereo not drawn)	0.4%	-25.0%	4.3%	6.57µM*
Cc1ccc2nc3n(c(=O)c2c1)-c1cc2ccccc2cc1C(=O)NC3Cc1ccc(O)cc1 (stereo not drawn)	·	9.4%	·	·
O=c1[nH]c2ccccc2n1Cc1ccc(Cl)cc1	-3.3%	-0.4%	·	12.5%
Cn1c(N)c(C(=O)COC(=O)Cc2ccsc2)c(=O)n(C)c1=O	1.0%	22.6%	10.4µM*	19.8%
COc1ccc2c(c1)c1nc3ccccc3nc1n2Cc1ccc(OC(C)C)c(OC)c1	-4.7%	24.7%	?	11.7µM*
CCCCCCCCCCn1c2c(c(=N)c3c1CCC3)CCC2	-42.6%	-6.3%	0.117µM*	0.262µM*
COC(=O)c1ccc(/C=N/OCC(=O)NC2CCCCCCC2)cc1	3.5%	-17.8%	14.7%	·
COc1ccccc1S(=O)(=O)Cc1ccc(C(=O)NCc2cccs2)o1	-9.2%	-4.2%	·	0.828µM*
COc1cc2c(cc1OC)C(C(=O)Nc1cc(OC)c(OC)c(OC)c1)C(c1cccnc1)N(C)C2=O (stereo not drawn)	-6.2%	1.1%	?	?
CCOC(=O)c1oc2ccccc2c1CSc1nnnn1-c1ccc(OC)cc1	-0.1%	-0.8%	11.7µM*	4.8%
c1ccc(C(c2ccccc2)N2CCN(C(c3ccccn3)c3nnnn3C3CCCC3)CC2)cc1 (stereo not drawn)	-0.1%	1.1%	4.65µM*	-11.9%
CC1(C)CC(=O)C2=C(C1)NC1=C(C(=O)c3ccccc31)C2c1cccnc1 (stereo not drawn)	0.5%	-3.9%	12.2%	-23.2%
CC1CCc2c(sc(NC(=O)/C=C/c3cccs3)c2C(=O)O)C1 (stereo not drawn)	-6.5%	-2.5%	9.28µM*	6.2%
COc1cc(C(CCN2CCCC2)c2c(OC)cc(OC)c3c(C)cc(=O)oc23)cc(OC)c1OC (stereo not drawn)	0.1%	-3.6%	9.28µM*	7.38µM*
CC(/C=N/NC(=O)c1ccncc1)=C\c1ccccc1	1.2%	6.2%	33.4%	?
C/C(=N\NC(=O)c1cc(-c2ccccn2)nc2ccccc12)c1cccc([N+](=O)[O-])c1	1.4%	0.0%	10.4µM*	?
CC(C)Oc1ccc(/C(O)=C2/C(=O)C(=O)N(CCCn3ccnc3)C2c2cccnc2)cc1 (stereo not drawn)	-2.3%	11.8%	152.4%	-12.8%

Bioassay records from PubChem.
